Experimental findings from PubChem BioAssay (Tox21) are described below.

A number with no mark means an inactive call. Inconclusive results are not listed. Calls of active or inactive are those of the source. Unless noted, calls come from the whole dose curve; as a rule, active = well fitted curve in the direction sought with a large enough effect in the repeat runs; inconclusive = weak or mixed curves; inactive = no such curve, though single readings can be large; an effect the other way counts as inactive or inconclusive.

Assay [1] can be described thus: qHTS assay for small molecules that induce genotoxicity in human embryonic kidney cells expressing luciferase-tagged ATAD5 (AID 651632). Note: nearly all actives have a fitted effect of over 15% in size. Note: potency is the fitted concentration of half-maximal effect. The essentials: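 HEK293T cells carrying luciferase-tagged ATAD5 were given compound or DMSO vehicle and incubated 16 hr at 37C, 5% CO2. Luciferase activity was read after 30 min at room temperature with Amplite; a rise signals genotoxic stress.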
A general note: qHTS replaces the single test concentration by a dilution series.

The nature of assay [2]: qHTS assay for small molecule agonists of the p53 signaling pathway - cell viability (AID 651633; calls by dose curve;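 note: p53RE-bla HCT reporter cells with a stable beta-lactamase p53 reporter; series mostly up to about 83 µM; nearly all actives have a fitted effect of over 30% in size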). The essentials: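 p53RE-bla cells were treated with compound for 16 hours at 37 C. Cytotoxicity was then measured as CellTiter-Glo luminescence after 30 min at room temperature.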
Assay [3] can be described thus: qHTS assay for small molecules that induce genotoxicity in human embryonic kidney cells expressing luciferase-tagged ATAD5 - cell viability (AID 651634; calls by dose curve; note: nearly all actives have a fitted effect of over 25% in size). The essentials: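 HEK293T cells carrying luciferase-tagged ATAD5, 2,000 cells/well, exposed to compound for 15.5 hr at 37C. Viability read as live-cell protease activity by CellTiter-Fluor fluorescence after 30 min at 37C.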

The nature of assay [4]: qHTS assay for small molecule disruptors of the mitochondrial membrane potential (AID 720635). Note: potency is the fitted concentration of half-maximal effect. The essentials:
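HepG2 cells exposed to compound 1 hr at 37C, then Mito-MPS dye 30 min. Ratio read of aggregate (540/590 nm) versus monomer (490/535 nm) fluorescence.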

Assay [5] is described as follows: qHTS assay to test for compound auto fluorescence at 590 nm (red) in HepG2 cells (AID 720674). The essentials: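 HepG2 cells, 2,000 per well in MEM with 10% FBS, attached overnight at 37 C, then got 23 nL compound or DMSO. After 1 hr at 37 C, 5% CO2, red fluorescence was read at 540/590 nm against Rose Bengal sodium as reference.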
Assay [6] in a line: qHTS assay to test for compound auto fluorescence at 460 nm (blue) in HEK293 cells (AID 720678). Summed up: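 Blue read-out at excitation 405 nm and emission 460 nm follows overnight compound exposure of HEK293 cells at 37C in 5% CO2. Activity is given as auto fluorescence equivalency to triamterene.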
A short description of assay [7]: qHTS assay to test for compound auto fluorescence at 590 nm (red) in HEK293 cells (AID 720679). The essentials: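 Red channel, Ex/Em 540/590nm; signal expressed as equivalency to Rose Bengal sodium. HEK293, 2,000 cells/well, 10% dialyzed FBS; 23 nL compound pinned after 4-5 hr attachment; overnight 37C/5% CO2 before reading.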
Assay [8] can be described thus: qHTS assay to test for compound auto fluorescence at 535 nm (green) in HEK293 cells (AID 720680).
Assay [9] is described as follows: qHTS assay to test for compound auto fluorescence at 535 nm (green) in HEK293 cell free culture (AID 720682). The essentials:
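Read-out: 485/535 nm fluorescence intensity, calibrated against fluorescein. Medium only (DMEM + 10% FBS, no cells); test compound or DMSO vehicle added by pintool before plate reading.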

Assay [10] can be described thus: qHTS assay to test for compound auto fluorescence at 535 nm (green) in HepG2 cell free culture (AID 720686).
Assay [11] can be described thus: qHTS assay to test for compound auto fluorescence at 460 nm (blue) in HepG2 cells (AID 720687). The essentials:
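HepG2 cells in MEM with 10% FBS, attached overnight at 37 C, were exposed to compound or DMSO for 1 hr at 37 C, 5% CO2. Blue fluorescence was read at 405/460 nm, with triamterene as reference fluorophore.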

For assay [12], the target named is Glucocorticoid receptor (Homo sapiens) (UniProt P04150). Nature of the assay: qHTS assay to identify small molecule agonists of the glucocorticoid receptor (GR) signaling pathway (AID 720691; active = well fitted activation curve with a large enough effect in the signal ratio in the repeat runs, not every such curve was filed as active; the % refers to the signal ratio). The essentials: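 GR-bla HeLa cells carrying a GRE-driven beta-lactamase reporter, exposed to compounds for 18 h at 37 C. Reporter activation read as fluorescence after 2 h with LiveBLAzer B/G FRET substrate at room temperature.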

Assay [13] can be described thus: qHTS assay for small molecule disruptors of the mitochondrial membrane potential - cell viability (AID 720634; calls by dose curve;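 note: human HepG2 liver cancer cells; series mostly up to about 83 µM; nearly all actives have a fitted effect of over 20% in size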). Summed up: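 HepG2 cells, 2,000 per well, attached overnight, then treated 1 hr at 37 C, 5% CO2. Viability read as ATP by CellTiter-Glo luminescence after 30 min at room temperature. Read in the same wells as the m-MPI membrane-potential dye assay.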
The nature of assay [14]: qHTS assay to test for compound auto fluorescence at 535 nm (green) in HepG2 cells (AID 720675).
The nature of assay [15]: qHTS assay to test for compound auto fluorescence at 590 nm (red) in HEK293 cell free culture (AID 720683). Summed up: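 Cell-free wells of DMEM with 10% FBS received compound, and intrinsic fluorescence was read at excitation/emission 540/590 nm. Values expressed as equivalence to Rose Bengal sodium.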
The nature of assay [16]: qHTS assay to test for compound auto fluorescence at 590 nm (red) in HepG2 cell free culture (AID 720684). Summed up: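 Compound was pinned into wells holding MEM with 10% FBS and no cells, and red fluorescence was read at Ex/Em 540/590 nm. Signal is expressed as auto fluorescence equivalency relative to Rose Bengal sodium.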
Assay [17] can be described thus: qHTS assay to test for compound auto fluorescence at 460 nm (blue) in HepG2 cell free culture (AID 720685). Summed up: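 Compound (23 nL) or DMSO pinned into cell-free MEM with 10% FBS; blue fluorescence read at 405/460 nm excitation/emission, expressed as auto-fluorescence equivalency to triamterene.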
The nature of assay [18]: qHTS assay to test for compound auto fluorescence at 460 nm (blue) in HEK293 cell free culture (AID 720681). The essentials: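 Compounds were added to cell-free DMEM with 10% FBS and fluorescence read directly. The blue channel used 405 nm excitation and 460 nm emission, with triamterene as the reference fluorophore.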
Assay [19] deals with Glucocorticoid receptor (Homo sapiens) (UniProt P04150). Nature of the assay: qHTS assay to identify small molecule antagonists of the glucocorticoid receptor (GR) signaling pathway (AID 720692; active = well fitted inhibition curve with a large enough effect in the signal ratio in the repeat runs, not every such curve was filed as active; the % refers to the signal ratio). The essentials: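 GR-bla HeLa cells carrying a GRE-driven beta-lactamase reporter received compound after 4 h plating, then dexamethasone (5 nM final). After 18 h at 37C, the FRET substrate was loaded for 2 h at room temperature and fluorescence read.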

Sequence of Glucocorticoid receptor (Homo sapiens) (P04150 whole entry, looked up): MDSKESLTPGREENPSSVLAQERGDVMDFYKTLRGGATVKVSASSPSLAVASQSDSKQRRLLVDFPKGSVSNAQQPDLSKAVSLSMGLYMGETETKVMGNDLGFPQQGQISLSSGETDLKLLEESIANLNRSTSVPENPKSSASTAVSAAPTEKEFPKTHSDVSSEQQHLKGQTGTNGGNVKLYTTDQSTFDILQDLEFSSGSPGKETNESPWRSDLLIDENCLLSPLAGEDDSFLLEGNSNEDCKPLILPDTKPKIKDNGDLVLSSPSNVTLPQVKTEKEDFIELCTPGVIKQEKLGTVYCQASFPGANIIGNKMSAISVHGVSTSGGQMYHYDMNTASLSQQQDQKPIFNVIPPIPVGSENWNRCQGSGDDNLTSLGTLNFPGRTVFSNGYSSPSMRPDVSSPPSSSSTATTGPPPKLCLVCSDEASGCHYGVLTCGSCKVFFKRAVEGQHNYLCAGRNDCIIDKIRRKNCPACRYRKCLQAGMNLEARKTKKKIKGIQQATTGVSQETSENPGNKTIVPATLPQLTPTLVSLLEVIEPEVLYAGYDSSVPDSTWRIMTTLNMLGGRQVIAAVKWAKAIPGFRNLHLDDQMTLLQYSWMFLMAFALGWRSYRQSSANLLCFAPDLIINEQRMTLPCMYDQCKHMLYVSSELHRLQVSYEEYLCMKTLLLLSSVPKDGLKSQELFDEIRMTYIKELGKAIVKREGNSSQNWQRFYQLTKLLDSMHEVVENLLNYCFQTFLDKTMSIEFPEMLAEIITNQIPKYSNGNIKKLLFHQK

Consider `Nc1ccc(Oc2ccc(N)c(N)c2)cc1`, for which the Potency in assay [1] is 30.6 µM (active); in assay [4], 17.2 µM (active). Moreover, the Potency entry in assay [2], in assay [3] and in assay [12] was “inactive” in each case. Moreover, the result in assay [5], in assay [6], in assay [7], in [8], in [9] and in assay [10] was inactive. For the same compound, the result in [11] was inactive.
As to `c1ccc(CN(CC2=NCCN2)c2ccccc2)cc1`, the Potency entry in assay [1], in assay [2], in assay [3], in assay [13] and in assay [4] was “inactive” in each case. In addition, the compound was classed as inactive in assay [5], in assay [14], in assay [6], in assay [7], in [8] and in [9]. Further, the result in [15], in assay [16], in assay [17] and in assay [10] was inactive.
As for `CC1(C)C(=O)N(Cl)C(=O)N1Br`, the Potency result in [1], in assay [2], in assay [3], in assay [13], in assay [12] and in assay [19] was “inactive” throughout. The compound was called inactive in assay [5], in [14], in assay [6], in [7], in assay [18] and in assay [9]. Moreover, the call in assay [15], in assay [16], in [17] and in [11] was inactive.
Consider `CCCNC(C)(C)COC(=O)c1ccccc1`, for which the Potency entry in assay [1], in [2], in [3], in [13], in assay [12] and in assay [19] was “inactive” in each case. The compound was classed as inactive in [5], in assay [14], in assay [6], in [7], in assay [8] and in [18]. Also, the compound was called inactive in [9], in [15], in assay [16], in assay [17] and in assay [10].
For `CCC(=O)c1ccc2c(c1)N(CCCN(C)C)c1ccccc1S2`, the Potency entry in assay [1], in assay [2], in assay [3], in [13] and in assay [12] was “inactive” in each case. Also, the call in [5], in assay [14], in assay [6], in [7], in assay [8] and in [9] was inactive. Also, the compound was called inactive in assay [15], in [16], in [10] and in assay [11].
Consider `CCCCN1C[C@H](O)[C@@H](O)[C@H](O)[C@H]1CO`, for which the Potency result in assay [1], in [2], in assay [3], in assay [13], in assay [12] and in assay [19] was “inactive” each time. The compound was classed as inactive in assay [5], in assay [14], in [6], in assay [7], in [8] and in [18]. The call in assay [9], in [15], in assay [16], in assay [17] and in [11] was inactive.
With `CCNCCO`, the Potency entry in [1], in [2], in assay [3], in assay [13], in [4] and in [12] was “inactive” throughout. In addition, the Potency result in [19] is “inactive”. In addition, the compound was classed as inactive in [5], in [14], in [6], in assay [8], in [18] and in assay [9]. Further, the outcome in assay [15], in [16], in [17], in assay [10] and in assay [11] was inactive.
`COc1ccc(Nc2ccc(OC)cc2)cc1`: the Potency result in assay [2], in assay [12] and in assay [19] was “inactive” each time. Besides, the call in assay [5], in assay [14], in [6], in assay [8], in assay [18] and in [9] was inactive. Also, the compound was classed as inactive in assay [15], in assay [16], in [17], in assay [10] and in assay [11].
Take `CC(C)(C)C1CCCCC1=O` (configuration not stated): the Potency entry in [1], in assay [3], in assay [13] and in [12] was “inactive” throughout. In addition, the result in assay [5], in assay [14], in assay [6], in [7], in assay [8] and in [18] was inactive. Also, the compound was called inactive in assay [9], in assay [15], in assay [16], in [17], in [10] and in [11].
For `C=O`, the Potency entry in [2], in [3] and in [13] was “inactive” in each case. In addition, the outcome in assay [5], in [14], in [6], in [7], in assay [8] and in [9] was inactive. In addition, the compound was called inactive in assay [15], in [16], in assay [17], in assay [10] and in assay [11].
In the case of `CC(C)C[C@H](NC(=O)OCC1c2ccccc2-c2ccccc21)C(=O)O`, the Potency entry in assay [2], in assay [3], in assay [13] and in [19] was “inactive” throughout. Also, the call in [5], in [14], in [6], in assay [7], in assay [18] and in [9] was inactive. In addition, the compound was called inactive in [16], in [17], in assay [10] and in [11].
With `CN1CCC[C@@H]1Cc1c[nH]c2ccc(CCS(=O)(=O)c3ccccc3)cc12`, the Potency result in [2], in assay [3], in assay [13] and in assay [4] was “inactive” in each case. For the same compound, the compound was called inactive in assay [5], in [14], in assay [6], in assay [8], in assay [18] and in assay [9]. In addition, the call in [15], in assay [16], in [17], in assay [10] and in [11] was inactive.
As for `Cc1c(N)cccc1N`, the Potency result in assay [2], in assay [3], in assay [13], in assay [12] and in assay [19] was “inactive” each time. The Potency in assay [4] is 17.6 µM (active). The compound was called inactive in assay [5], in assay [14], in assay [6], in assay [7], in assay [8] and in assay [18]. Besides, the outcome in assay [9], in [15], in assay [16], in assay [10] and in assay [11] was inactive.
For the compound `NC1=NCC2c3ccccc3Cc3ccccc3N12` (configuration not stated), the Potency result in assay [2], in assay [3], in [13], in assay [4], in assay [12] and in assay [19] was “inactive” each time. Further, the compound was classed as inactive in [5], in [14], in [6], in assay [7], in [8] and in assay [18]. Also, the result in assay [9], in assay [16], in assay [17], in assay [10] and in [11] was inactive.
